Sampled rows, rich in hits. Any-hit rate of the full collection: about 2.2%.
aSyn UTR inh: 5' untranslated region of α-synuclein, MLPCN primary screen | alpha-synuclein 5'UTR reporter, inhibitor activity | inhibition, % (tested at 7.5 µM) | actives 0.82% (n = 300,000); in the data active = inhibition above about 60%; inconclusive = no clear call, values can overlap the other calls;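 note: H4 neuroglioblastoma cells stably carrying SNCA 5'UTR luciferase fusion; 0% = DMSO wells and 100% = positive control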
Ba/F3 V617F tox: loss of viability in JAK2V617F-driven Ba/F3 cells; inhibition, % at 5.6 µM; actives 1.1% (n = 220,000); Ba/F3 EpoR-JAK2V617F viability, ATP luminescence; AID 1446;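 active = inhibition above the campaign mean plus 3 SD over all tested compounds, cut at about 24% in these data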;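 note: cytokine-independent growth of Ba/F3 cells driven by EpoR plus mutant JAK2; 0% = DMSO-treated cells and 100% = JAK inhibitor I control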
IEC-6 cytotox: kills IEC-6 intestinal cells in KLF5 counter-screen; inhibition, % at 5 µM; AID 1825; actives 0.78% (n = 290,000); IEC-6 cytotoxicity, luminescence viability; in the data active = inhibition above about 22%;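 note: 0% = plate median of test compound wells and 100% = cytotoxic reference compound wells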
BaF3 parental: parental Ba/F3 viability inhibition as JAK2V617F counter-screen; CellTiter-Glo ATP luminescence; inhibition, % at 5.6 µM; actives 1.1% (n = 220,000); AID 1486;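 active = inhibition above a per-campaign cutoff, the mean inhibition of all tested compounds plus 3 SD, cut at about 27% in these data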;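 note: 0% = DMSO wells and 100% = JAK Inhibitor I control wells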
APP transl inh: APP translation inhibition | actives 0.82% (n = 190,000) | SH-SY5Y APP 5'UTR-luciferase reporter, luminescence | inhibition, % at 2 µM;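 active = inhibition above a set limit, derived from the sample mean plus 3 SD, cut at about 45% in these data; inconclusive = one replicate passes the limit while the other fails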
KLF5 inh: kruppel-like factor 5 inhibition; inhibition, % at 5 µM; actives 0.23% (n = 290,000); DLD-1 KLF5 promoter-luciferase reporter, luminescence;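 active = inhibition above a per-plate limit of that plate's mean compound inhibition plus 3 SD, cut at about 60% in these data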;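 note: 0% = DMSO wells and 100% = LY294002 at 200 µM; higher means less KLF5 promoter-driven luciferase light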
The depositor's hits bear a star; ? = inconclusive; · = no result given.

SMILES	aSyn UTR inh	Ba/F3 V617F tox	IEC-6 cytotox	BaF3 parental	APP transl inh	KLF5 inh
C/C(=N\NC(=S)Nc1ccc(F)cc1)C1CC1	-30.3	8.5	-1.2	91.9*	20.4	-44.0
Oc1cccc(-c2nc3ccccc3s2)c1	-24.7	3.8	-0.8	8.7	-116.1	-75.9
CCSc1nnc2ccc(-c3ccc(OC)c(OC)c3)nn12	61.7*	·	10.1	·	·	-36.1
CN1/C(=C\C(=O)COC(=O)c2ccc(O)c(O)c2)C(C)(C)c2ccccc21	-2.4	51.8*	4.3	51.2*	16.7	-14.1
CC(C)Oc1ccccc1C1Nc2ccccc2C(=O)N1c1ccc2c(c1)OCCO2 (centres undefined)	68.1*	-2.7	0.6	1.0	-150.1	-30.7
O=C(O)c1ccccc1N/N=C/c1c(Sc2nnnn2-c2ccccc2)nc2ccccn2c1=O	1.6	5.0	4.4	-4.4	·	0.1
Cc1c(C(=O)NCC2CCCO2)oc2ccc3c(c12)C(=O)CC(C)(C)O3 (centres undefined)	-43.7	0.4	5.9	94.3*	-156.5	-113.4
Cc1ccc2nc(NC(=O)c3ccco3)sc2c1	85.2*	-0.8	1.8	4.2	-83.7	59.0
Oc1ccccc1/C=N/Nc1ccnc(SCc2ccccc2)n1	·	1.6	7.6	8.2	56.2*	-18.4
CCOC(=O)/C(=N\Nc1ccccc1)S(=O)(=O)c1ccccc1	-5.6	1.2	5.5	7.4	9.6	-16.8
COc1ccccc1N=Nc1nc(-c2ccccc2)c(-c2ccccc2)[nH]1	-15.8	3.0	-3.6	6.7	3.8	-21.7
CC(C)C(=O)Nc1ccc(-c2nc3ncccc3o2)cc1	-8.9	·	8.6	·	·	-52.5
Oc1ccccc1/C=N/Nc1ncc(Br)cn1	5.0	2.8	-5.2	4.5	57.0*	-77.1
Nc1c(C(=O)Nc2ccc(S(=O)(=O)N3CCCC3)cc2)sc2nc3ccc(OC(F)(F)F)cc3cc12	109.2*	-3.3	-1.5	7.0	72.6*	11.7
CN1/C(=C/C(=S)NC(=O)C2(C)CC2(Cl)Cl)C(C)(C)c2ccccc21 (centres undefined)	0.7	20.3	-8.6	57.8*	-34.6	-20.2
CCOc1cc(C(=O)N/N=C/C(Br)=C/c2ccccc2)cc(OCC)c1OCC	104.5*	-3.7	6.6	2.5	89.6*	-26.4
O=C1C2CSCN2C(=O)CN1CCCN1CCN(C(c2ccccc2)c2ccccc2)CC1 (centres undefined)	25.0	1.0	-5.4	9.2	10.1	-22.9
Cc1csc(NC(=O)CCc2c(C)nc3cc(-c4ccc(Cl)cc4)nn3c2C)n1	·	5.5	10.0	6.7	53.7*	-1.4
C[C@@H](C(=O)NCCc1ccccc1)N1C(=O)N2CCc3c([nH]c4ccccc34)[C@@]2(C)C1=O	-17.3	·	-3.5	·	·	2.6
Cc1ccc[n+](C(C)C(=O)c2ccc(-c3ccccc3)cc2)c1 (centres undefined)	2.4	57.7*	-12.0	68.7*	-9.1	-24.2
Cc1c(Cl)c([N+](=O)[O-])nn1CC(=O)N1CCN(C23CC4CC(CC(C4)C2)C3)CC1	5.6	·	3.8	·	·	3.8
CCOc1ccc(NC(=O)C2CSC(c3ccncc3)=N2)cc1 (centres undefined)	-25.1	1.9	7.5	6.9	46.4*	18.4
CCOC(=O)C(NC(=O)C1C(C)N1S(=O)(=O)c1ccc(C)cc1)C(=O)OCC (centres undefined)	2.9	·	2.4	·	·	-18.2
O=C(Cn1c(=O)oc2ccccc21)NCC1COc2ccccc2O1 (centres undefined)	2.8	·	-2.6	·	·	-21.5
CC(CCc1ccccc1)NC(=O)Cc1cccs1 (centres undefined)	-5.9	0.3	4.4	12.5	2.9	7.9
SMILES	aSyn UTR inh	Ba/F3 V617F tox	IEC-6 cytotox	BaF3 parental	APP transl inh	KLF5 inh
COc1ccccc1CNC(=S)NCc1ccc(F)cc1	-10.6	·	-1.6	·	·	-31.1
O=C(OCC(=O)c1ccccc1Br)c1ccncc1	-17.5	-4.8	7.1	1.4	-10.6	-13.3
CCOC(=O)c1c(C)n2c3c(cc(C)cc13)CCC2	8.0	2.7	9.3	3.2	-9.6	-11.6
Cc1ccc(O)c(N=NC2=C(O)CC(C)(C)CC2=O)c1	64.8*	10.1	-3.7	3.8	35.5	-57.9
O=C(Nc1ccccc1N1CCOCC1)c1ccc([N+](=O)[O-])o1	-44.5	·	9.1	·	·	-10.5
Cc1nc2ccc(NC(=O)c3ccc(Cl)c(S(=O)(=O)N(C)c4ccccc4)c3)cc2s1	17.6	-0.5	8.6	0.4	-6.4	-20.6
COc1ccc(S(=O)(=O)N2CCN(CC(O)COc3ccc(CC#N)cc3)CC2)cc1OC (centres undefined)	34.5	·	2.7	·	·	-25.6
COc1c(Cl)cc(Cl)cc1/C=N/n1cnnc1	16.5	-4.5	-4.8	-2.1	54.9*	-13.5
COc1cccc(C(=O)Nc2nc3ccccc3[nH]2)c1	62.6*	3.2	5.2	8.0	-150.1	33.1
O=C(Oc1nsnc1N1CCOCC1)N1CCOCC1	-10.4	-3.6	0.0	-1.8	-2.4	-2.9
Cc1ccc(-n2c(C)cc(C(=O)COc3cccnc3[N+](=O)[O-])c2C)cc1	64.1*	0.8	0.9	5.7	-26.9	28.0
O=S(=O)(Nc1nc2ccccc2nc1N1CCc2ccccc2C1)c1ccc(Br)cc1	·	6.7	8.2	12.3	-64.3	-53.8
CC1(C)Oc2cc3oc(-c4cc(O)cc(O)c4)cc3cc2CC1O (centres undefined)	97.0*	·	·	·	·	·
COc1cccc(C2=NN(C(=O)c3ccco3)C(c3ccco3)C2)c1 (centres undefined)	-31.9	·	-1.8	·	·	-17.2
C=CCCC(=O)Nc1nc(C)c(-c2csc(Nc3cc(OC)ccc3OC)n2)s1	54.7	33.6*	18.7	58.6*	53.1*	28.5
O=C(CC1C(=O)NCCN1Cc1ccccc1C(F)(F)F)NCCn1cccn1 (centres undefined)	7.5	0.5	4.7	3.8	2.1	-1.7
O=Cc1ccccc1-c1cn(CN2C(=O)c3ccccc3C2=O)nn1	-9.4	·	1.3	·	·	-7.6
O=C(NC(=O)c1ccccc1)Nc1ccccc1	71.8*	·	6.6	·	·	14.7
c1csc(C2Nc3cccc4cccc(c34)N2)c1	2.5	10.9	-2.7	32.9*	26.9	14.7
Cn1cc([N+](=O)[O-])c(C(=O)Nc2ccc(-c3nc4ccccc4[nH]3)cc2)n1	0.7	4.1	24.8*	1.2	-50.6	-60.8
Cc1ccc(S(=O)(=O)Cc2cc(F)c([N+](=O)[O-])cc2[N+](=O)[O-])cc1	5.4	·	2.9	·	·	-0.1
Cc1ccc(NS(=O)(=O)c2ccc(-c3coc(C)n3)cc2)c(Br)c1	6.2	·	-3.0	·	·	-15.9
CC(NS(=O)(=O)c1cc2c3c(c1)CCC(=O)N3CCC2)c1ccccc1 (centres undefined)	10.3	·	·	·	·	·
CCCN1CCC(=O)N(CCO)CC1	7.2	·	7.8	·	·	2.0
CNc1ccccc1C(C)(C)c1cc(-c2cccc(OC)c2)no1	15.6	47.9*	-0.7	56.4*	3.2	-18.5
COc1ccc2c(c1)[N+](C)(C)C(C)(C)C=C2C	-6.7	26.1*	-0.9	46.7*	10.0	6.9
Cn1cc(C(=O)c2ccc(Cl)cc2Cl)cc1C(=O)N/N=C(\N)COc1ccc(Cl)cc1Cl	64.9*	0.4	6.1	8.8	6.6	6.3
COc1ccc2nc(C)cc(N/N=C/c3cccc(OC)c3O)c2c1	99.8*	·	-4.0	·	·	2.6
COc1ccc(-n2cc(-c3ccccc3)[n+]3c2CCCCC3)cc1	-13.0	72.3*	15.7	58.7*	4.7	-9.6

Compound activity from PubChem.
